# Molecular target: T1, Cytoplasmic tyrosine-protein kinase BMX (Homo sapiens) (UniProt P51813)
# T1 sequence (whole entry): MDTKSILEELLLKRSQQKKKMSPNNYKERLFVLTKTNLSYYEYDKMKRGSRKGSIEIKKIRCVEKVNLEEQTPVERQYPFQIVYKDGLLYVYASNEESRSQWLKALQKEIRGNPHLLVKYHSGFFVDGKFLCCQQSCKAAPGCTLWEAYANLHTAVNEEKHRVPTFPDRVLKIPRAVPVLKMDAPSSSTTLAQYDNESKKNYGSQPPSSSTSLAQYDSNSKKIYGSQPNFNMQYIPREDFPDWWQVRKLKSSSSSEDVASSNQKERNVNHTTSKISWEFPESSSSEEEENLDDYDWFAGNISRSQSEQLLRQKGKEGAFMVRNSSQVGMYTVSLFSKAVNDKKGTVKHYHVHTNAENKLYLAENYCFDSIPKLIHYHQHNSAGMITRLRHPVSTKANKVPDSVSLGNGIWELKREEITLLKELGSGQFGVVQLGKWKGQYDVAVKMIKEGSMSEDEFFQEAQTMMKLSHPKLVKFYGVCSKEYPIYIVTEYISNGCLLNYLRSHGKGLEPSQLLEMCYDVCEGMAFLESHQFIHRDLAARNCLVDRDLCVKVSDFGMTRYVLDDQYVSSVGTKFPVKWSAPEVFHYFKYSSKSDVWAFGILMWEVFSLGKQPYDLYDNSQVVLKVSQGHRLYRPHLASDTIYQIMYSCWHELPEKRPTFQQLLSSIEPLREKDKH
# Settings: at 0.1 µM
row,SMILES,inhibition
1,Nc1ccc(C#Cc2cncnc2Nc2ccc(OCc3cccc(F)c3)c(Cl)c2)cc1,4.02%
2,O=S(=O)(CCOCc1ccc(-c2ccc3ncnc(Nc4ccc(OCc5cccc(F)c5)c(Cl)c4)c3c2)o1)c1ccccc1,-0.56%
3,Nc1nccc(C#Cc2cncnc2Nc2ccc(OCc3cccc(F)c3)c(Cl)c2)n1,1.74%
4,ON=C1CCc2cc(-c3nc(C4CCNCC4)[nH]c3-c3ccncc3)ccc21,1.43%
5,Cc1cc(O)cc(C)c1/C=C/c1cncc(C(=O)N(C)C)c1,-2.2%
6,CCn1c(-c2nonc2N)nc2c(C#CC(C)(C)O)nc(OCCNC)cc21,3.16%
7,Cc1cc(-c2ccccn2)cc(C)c1/C=C/c1cncc(-c2nn[nH]n2)c1,1.6%
8,NS(=O)(=O)c1ccc(-c2cc3ccncc3cc2OCc2ccccc2)cc1,4.23%
9,CS(=O)(=O)Nc1cccc(-c2ccc3c(NC(=O)C4CC4)n[nH]c3c2)c1,4.15%
10,O=C(Nc1ccc(Oc2ccc3[nH]c(NC(=O)c4ccco4)nc3c2)cc1)Nc1cc(C(F)(F)F)ccc1F,-2.09%
11,COc1ccc2ncnc(Nc3ccc(OCc4ccccc4)cc3)c2c1,2.68%
12,COC(=O)c1cncc(/C=C/c2c(C)cc(O)cc2C)c1,4.1%
13,Cc1ccc(C(=O)NC2CC2)cc1-c1ccc2[nH]ncc2c1,-2.64%
14,COc1cc2ncnc(Nc3ccc4c(cnn4Cc4ccccc4)c3)c2cc1OC,3.73%
15,Cc1ccc2c(c1)/C(=N/Nc1ccc(S(N)(=O)=O)cc1)C(=O)N2,1.94%
16,CN(C)CCCn1c(-c2nonc2N)nc2cnccc21,3.45%
17,CCCN1CCCC(c2ccc(Nc3nc(Nc4cc(F)ccc4C(N)=O)c4cc[nH]c4n3)c(OC)c2)C1 (stereo unspecified),5.67%

row,SMILES,inhibition
1,Cc1ccc(NC(=O)CC2CC2)cc1-c1ccc(C(=O)NCC2CC2)cc1,1.08%
2,Cc1ccc(Nc2ccnc(Nc3cccc(C(N)=O)c3)n2)cc1O,14.1%
3,CN(c1ccc(NC(=O)Nc2ccc(OC(F)(F)F)cc2)cc1)c1ccnc(Nc2cccc(S(N)(=O)=O)c2)n1,5.28%
4,CS(=O)(=O)CCNCc1nc(-c2ccc3ncnc(Nc4ccc(OCc5cccc(C(F)(F)F)c5)cc4)c3c2)cs1,3.48%
5,Cc1nc(-c2ccccc2)n2nc(NCCCN3CCOCC3)ncc12,3.56%
6,CN(C)C(=O)O[C@H]1CN[C@H](C#Cc2cc3ncnc(Nc4ccc(OCc5cccc(F)c5)c(Cl)c4)c3s2)C1,-3.39%
7,NC(=O)c1sc(-n2cnc3ccccc32)cc1OCc1ccccc1Br,3.03%
8,COc1cc(/C=N/Nc2ncnc3c2cnn3C(C)C)ccc1O,2.71%
9,Cc1ccc2c(-c3ccnc(Nc4cccc(C(F)(F)F)c4)n3)c(-c3ccccc3)nn2n1,7.21%
10,CC(C)c1ccc2c(c1)NC(=O)/C2=N/Nc1ccc(S(N)(=O)=O)cc1,0.14%
11,NS(=O)(=O)c1ccc(NC=C2C(=O)Nc3ccc4ncsc4c32)cc1,6.93%
12,CN(C)c1cc2c(Nc3ccc4c(cnn4Cc4ccccc4)c3)ncnc2cn1,3.53%
13,Oc1cccc(-c2nc(-c3ccccc3)[nH]c2-c2ccncc2)c1,7.29%
14,CCn1c(-c2nonc2N)nc2ccc(F)cc21,5.08%
15,CN1CCN(C(=O)c2ccc(NC(=O)Nc3ccc(N(C)c4ccnc(Nc5ccc(CS(C)(=O)=O)cc5)n4)cc3)cc2)CC1,19.1%
16,Nc1nccc(-c2c(-c3ccc(F)cc3)nn3cc(C(F)(F)F)ccc23)n1,-1.09%

# Molecular target: T1, Cytoplasmic tyrosine-protein kinase BMX (Homo sapiens)
# Settings: at 1 µM
row,SMILES,inhibition
1,Nc1ccc(C#Cc2cncnc2Nc2ccc(OCc3cccc(F)c3)c(Cl)c2)cc1,2.63%
2,O=S(=O)(CCOCc1ccc(-c2ccc3ncnc(Nc4ccc(OCc5cccc(F)c5)c(Cl)c4)c3c2)o1)c1ccccc1,1.08%
3,Nc1nccc(C#Cc2cncnc2Nc2ccc(OCc3cccc(F)c3)c(Cl)c2)n1,8.65%
4,ON=C1CCc2cc(-c3nc(C4CCNCC4)[nH]c3-c3ccncc3)ccc21,-1.75%
5,Cc1cc(O)cc(C)c1/C=C/c1cncc(C(=O)N(C)C)c1,5.69%
6,CCn1c(-c2nonc2N)nc2c(C#CC(C)(C)O)nc(OCCNC)cc21,6.56%
7,Cc1cc(-c2ccccn2)cc(C)c1/C=C/c1cncc(-c2nn[nH]n2)c1,31.2%
8,NS(=O)(=O)c1ccc(-c2cc3ccncc3cc2OCc2ccccc2)cc1,4.75%
9,CS(=O)(=O)Nc1cccc(-c2ccc3c(NC(=O)C4CC4)n[nH]c3c2)c1,1.52%
10,O=C(Nc1ccc(Oc2ccc3[nH]c(NC(=O)c4ccco4)nc3c2)cc1)Nc1cc(C(F)(F)F)ccc1F,1.74%
11,COc1ccc2ncnc(Nc3ccc(OCc4ccccc4)cc3)c2c1,2.81%
12,COC(=O)c1cncc(/C=C/c2c(C)cc(O)cc2C)c1,29.6%
13,Cc1ccc(C(=O)NC2CC2)cc1-c1ccc2[nH]ncc2c1,-6.39%
14,COc1cc2ncnc(Nc3ccc4c(cnn4Cc4ccccc4)c3)c2cc1OC,23.4%
15,Cc1ccc2c(c1)/C(=N/Nc1ccc(S(N)(=O)=O)cc1)C(=O)N2,-0.8%
16,CN(C)CCCn1c(-c2nonc2N)nc2cnccc21,3.08%
17,CCCN1CCCC(c2ccc(Nc3nc(Nc4cc(F)ccc4C(N)=O)c4cc[nH]c4n3)c(OC)c2)C1 (stereo unspecified),5.71%

row,SMILES,inhibition
1,Cc1ccc(NC(=O)CC2CC2)cc1-c1ccc(C(=O)NCC2CC2)cc1,5.01%
2,Cc1ccc(Nc2ccnc(Nc3cccc(C(N)=O)c3)n2)cc1O,56.7%
3,CN(c1ccc(NC(=O)Nc2ccc(OC(F)(F)F)cc2)cc1)c1ccnc(Nc2cccc(S(N)(=O)=O)c2)n1,26.1%
4,CS(=O)(=O)CCNCc1nc(-c2ccc3ncnc(Nc4ccc(OCc5cccc(C(F)(F)F)c5)cc4)c3c2)cs1,5.73%
5,Cc1nc(-c2ccccc2)n2nc(NCCCN3CCOCC3)ncc12,5.57%
6,CN(C)C(=O)O[C@H]1CN[C@H](C#Cc2cc3ncnc(Nc4ccc(OCc5cccc(F)c5)c(Cl)c4)c3s2)C1,3.3%
7,NC(=O)c1sc(-n2cnc3ccccc32)cc1OCc1ccccc1Br,4.96%
8,COc1cc(/C=N/Nc2ncnc3c2cnn3C(C)C)ccc1O,17.1%
9,Cc1ccc2c(-c3ccnc(Nc4cccc(C(F)(F)F)c4)n3)c(-c3ccccc3)nn2n1,38.2%
10,CC(C)c1ccc2c(c1)NC(=O)/C2=N/Nc1ccc(S(N)(=O)=O)cc1,6.03%
11,NS(=O)(=O)c1ccc(NC=C2C(=O)Nc3ccc4ncsc4c32)cc1,13.8%
12,CN(C)c1cc2c(Nc3ccc4c(cnn4Cc4ccccc4)c3)ncnc2cn1,20.8%
13,Oc1cccc(-c2nc(-c3ccccc3)[nH]c2-c2ccncc2)c1,8.97%
14,CCn1c(-c2nonc2N)nc2ccc(F)cc21,6.05%
15,CN1CCN(C(=O)c2ccc(NC(=O)Nc3ccc(N(C)c4ccnc(Nc5ccc(CS(C)(=O)=O)cc5)n4)cc3)cc2)CC1,68%
16,Nc1nccc(-c2c(-c3ccc(F)cc3)nn3cc(C(F)(F)F)ccc23)n1,0.94%
